# An excerpt weighted towards active compounds, which were near 2.5% of everything screened.
# KLF5 inh – KLF5 expression inhibitors, primary screen, DLD-1 cells, luminescence | DLD-1 KLF5 promoter-luciferase reporter | inhibition, % at 5 µM | hit rate 0.23% among 290,000 | AID 1700, 2009;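 active = inhibition above a per-plate limit of that plate's mean compound inhibition plus 3 SD, cut at about 60% in these data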;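 note: 0% = DMSO wells and 100% = LY294002 at 200 µM; higher means less KLF5 promoter-driven luciferase light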
# Jurkat NFkB inh – inhibitors of induced NF-kB luciferase reporter, primary screen, TCR NF-kB activation inhibitor project, cell-based, luminescence, uHTS; inhibition, % at 4 µM; hit rate 0.53% among 330,000; AID 435003, 2010; Jurkat, PMA/ionomycin-induced NF-kB luciferase reporter; in the data active = inhibition above about 50%
# ANO1 block – TMEM16A chloride channel inhibitors, primary screen, cell-based, HTS; HEK293 TMEM16A/YFP iodide influx fluorescence, ionomycin; normalized B-score (activity score, 25-100; higher = stronger inhibition) at 10 µM; hit rate 1.2% among 310,000;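 active = ratio plate-corrected score three or more library SD toward inhibition, starting fluorescence score within five deviations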;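 note: score derived from kinetic fluorescence span divided by baseline fluorescence per well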
# Target sequence (Q8BHY3 whole entry, looked up): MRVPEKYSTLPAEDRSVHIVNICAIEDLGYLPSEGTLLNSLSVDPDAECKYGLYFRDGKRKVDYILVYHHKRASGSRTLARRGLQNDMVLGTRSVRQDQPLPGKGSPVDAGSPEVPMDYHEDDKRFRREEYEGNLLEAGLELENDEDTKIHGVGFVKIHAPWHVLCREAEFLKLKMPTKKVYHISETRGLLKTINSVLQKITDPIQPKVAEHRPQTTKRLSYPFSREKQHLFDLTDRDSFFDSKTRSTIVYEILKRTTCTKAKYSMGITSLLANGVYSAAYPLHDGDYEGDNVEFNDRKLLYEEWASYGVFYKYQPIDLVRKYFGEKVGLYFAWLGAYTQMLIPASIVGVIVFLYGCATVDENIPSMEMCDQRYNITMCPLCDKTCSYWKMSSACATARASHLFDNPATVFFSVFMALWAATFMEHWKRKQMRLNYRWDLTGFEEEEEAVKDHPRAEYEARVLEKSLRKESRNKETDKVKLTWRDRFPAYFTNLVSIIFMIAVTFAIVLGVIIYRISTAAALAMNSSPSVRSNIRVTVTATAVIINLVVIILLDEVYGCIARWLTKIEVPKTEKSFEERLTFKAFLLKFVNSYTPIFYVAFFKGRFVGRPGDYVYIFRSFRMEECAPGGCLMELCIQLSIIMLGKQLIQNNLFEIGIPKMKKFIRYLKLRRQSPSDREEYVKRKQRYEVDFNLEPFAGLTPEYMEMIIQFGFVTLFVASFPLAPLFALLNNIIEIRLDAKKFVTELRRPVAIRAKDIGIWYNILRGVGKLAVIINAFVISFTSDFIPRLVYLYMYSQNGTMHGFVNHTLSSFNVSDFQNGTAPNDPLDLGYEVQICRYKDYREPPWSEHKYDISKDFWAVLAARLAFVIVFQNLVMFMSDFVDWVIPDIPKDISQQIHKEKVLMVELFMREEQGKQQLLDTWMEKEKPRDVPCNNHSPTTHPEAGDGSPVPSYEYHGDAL
# 697 NFkB inh – inhibitors of PMA/ionomycin-induced NF-kB reporter, 697 cells, primary screen, B-cell NF-kB inhibitor project, cell-based, luminescence, uHTS; 697 B-cell NF-kB luciferase reporter, 16 h; AID 435022, 2010; hit rate 0.33% among 330,000; inhibition, % at 4 µM; in the data active = inhibition above about 35%
# aSyn UTR inh – MLPCN primary screen, SNCA 5' untranslated region | alpha-synuclein 5'UTR reporter, inhibitor activity | inhibition, % (tested at 7.5 µM) | hit rate 0.82% among 300,000 | AID 1813, 2009; in the data active = inhibition above about 60%;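 note: H4 neuroglioblastoma cells stably carrying SNCA 5'UTR luciferase fusion; 0% = DMSO wells and 100% = positive control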
# TMEM16A act – TMEM16A chloride channel activators or potentiators, primary screen, cell-based, HTS; Anoctamin-1 (Mus musculus), Q8BHY3; HEK293 TMEM16A/YFP-H148Q/I152L, iodide quench fluorescence; hits give low values; B-score at 10 µM; hit rate 0.3% among 340,000;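 active = fluorescence-ratio B-score plate-corrected deviation score at least 3 library SD below zero, with starting fluorescence score within 5 deviations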;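 note: channel opened by trigger with iodide after compound preincubation; score built on the fluorescence ratio of max minus min over baseline; more negative score means more quench and so TMEM16A activation or potentiation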
# TMEM16A reconf – TMEM16A chloride channel inhibitors, confirmation, cell-based, re-confirmation | shares compounds with ANO1 block | HEK293 TMEM16A/YFP-H148Q, iodide quench fluorescence; ionomycin added to raise cell calcium | inhibition, % at 10 µM | hit rate 39% among 2,300 | AID 652189, 2013;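 active = mean duplicate percent inhibition, scaled so buffer wells are 0 and the reference blocker 100, over three buffer SD above buffer mean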
# TMEM16A Ca cntr – calcium mobilization in TMEM16A/YFP HEK293 cells, confirmation, counter-screen for TMEM16A inhibitor project | shares compounds with ANO1 block | Fluo4 calcium mobilization | calcium response (% of ionomycin), % at 10 µM | hit rate 2% among 2,300 | AID 652231, 2013;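 active = duplicate-averaged calcium signal over 20% of the ionomycin maximum, relative to buffer baseline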;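 note: each well's signal is peak minus trough fluorescence divided by its pre-addition baseline; 0% = buffer wells and 100% = ionomycin wells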
# Parental YFP cnt – iodide YFP quench changes in parental YFP-HEK293, counter-screen for TMEM16A inhibitor project, cell-based; shares compounds with ANO1 block; ionomycin; YFP ratio F(max-min)/F0 at 10 µM; 2,300 tested, under 10 active;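 active = yellow fluorescent protein signal ratio exceeding the buffer control mean by over 5 SD of those controls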;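 note: ratio is mean of duplicate wells from kinetic YFP trace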
# ClC-1 inh – ClC-1 chloride channel inhibition, selectivity assay for TMEM16A inhibitor project, cell-based, voltage-dependent ClC-1. shares compounds with ANO1 block. CHO ClC-1-YFP, iodide influx fluorescence quench; iodide control reads 0, buffer control 100. ratio percent, % at 10 µM. 2,300 tested, under 10 active;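 active = duplicate-mean ratio percent above the mean of iodide-only control wells, which defines zero, plus 5 of their SD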;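 note: higher percent means stronger block of ClC-1 iodide influx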
# * marks the source's active call; other numbers are inactive results; i = inactive; . = no result given.
SMILES,KLF5 inh,Jurkat NFkB inh,ANO1 block,697 NFkB inh,aSyn UTR inh,TMEM16A act,TMEM16A reconf,TMEM16A Ca cntr,Parental YFP cnt,ClC-1 inh
O=C(CN1CCc2ccccc2C1)Nc1ccccc1C(F)(F)F,-37,-11,i,-2,6,i,.,.,.,.
COc1ccc(/C=C/C(=O)O)cc1S(=O)(=O)NCc1cccnc1,-13,5,i,-4,10,i,.,.,.,.
C#CCOCCOCCOCCNc1nc(N2CCN(C(=O)CCCCCCCCCCNC(=O)Cn3cc(C[C@@H](C)O)nn3)CC2)nc(N2CCN(C(=O)CCCCCCCCCCNC(=O)[C@H](CCCCN)n3cc(CCCC(=O)O)nn3)CC2)n1,.,21,i,4,.,i,.,.,.,.
CCn1c(CCNC(=O)c2cccs2)nnc1SCC(=O)Nc1ccc(Cl)cc1,20,-2,25*,2,14,i,i,i,-0.97,-4
Cc1ccc(NC(=O)COC(=O)CCc2ccccc2)cc1S(=O)(=O)N1CCOCC1,.,-2,.,14,.,i,.,.,.,.
COc1ccc(NC(=O)CCc2nc3ccccc3c(=O)[nH]2)cc1S(=O)(=O)N1CCCCC1,.,-23,.,8,.,i,.,.,.,.
COc1cc(NS(=O)(=O)c2ccc(C)cc2C)cc(OC)c1OC,-16,30,100*,13,7,i,28%*,i,-0.99,-12
C=C(C)CSc1nc2sc3c(c2c(=O)n1-c1ccccc1)CCN(C)C3,-26,3,i,6,1,i,.,.,.,.
COc1ccc(-c2nc3cnccn3c2NCc2ccccc2)cc1SC1CCCCC1,.,3,25*,12,30,i,i,i,-1.3,-4
CC(=O)NC1=NC(=O)/C(=C/c2cc(C)n(-c3ccc(NC(C)=O)cc3)c2C)S1,-26,-5,i,-8,-80,i,.,.,.,.
O=CN1CCN(C=O)C(O)C1O (configuration not stated),.,.,.,.,.,i,.,.,.,.
COc1ccc(C2C(C#N)=C(N)Oc3cc(O)ccc32)cc1OC (configuration not stated),7,1,i,-22,-11,i,.,.,.,.
O=S(=O)(Nc1nc2ccccc2nc1Cl)c1cccc(C(F)(F)F)c1,20,-9,25*,-6,4,i,21%*,i,-1.1,-10
O=C(CC1Sc2ccccc2NC1=O)OCc1cc(=O)oc2cc(O)ccc12 (configuration not stated),-13,-9,25*,-6,-42,i,32%*,i,-0.7,-22
COc1ccc(CN(CC(O)COCc2ccccc2)S(=O)(=O)c2ccccc2Br)cc1 (configuration not stated),.,.,.,0,.,.,.,.,.,.
O=C(CCC1CCCC1)c1c(O)c2ccccc2oc1=O,-73,-17,100*,-38,-37,i,34%*,58%*,-0.94,-38
COc1cccc(N2CCN(C(=O)c3ccc(CS(=O)Cc4ccc(C)cc4)o3)CC2)c1 (configuration not stated),1,-5,i,-16,14,i,.,.,.,.
COc1ccc(-c2c(C(F)(F)F)[nH]n3c(=O)cc(-c4ccccc4)nc23)cc1,-9,-9,100*,13,-20,i,49%*,i,-0.92,-18
Cc1cccc(NC(=O)CCc2nnc3ccc(N4CCC(C)CC4)nn23)n1,-18,1,i,-12,10,i,.,.,.,.
S=C(c1cccs1)N1CCN(c2ccccc2)CC1,.,.,.,.,.,i,.,.,.,.
CCCc1cc(C(=O)OCC(=O)N2CCN(c3ccc(OC)cc3)CC2)sc1C,.,12,.,12,.,i,.,.,.,.
C/C(CC1CC2=C(CC1(C)C)C(C)(C)CCC2)=N\NC(N)=S (configuration not stated),12,31,25*,11,0,i,i,26%*,-1,-5
Cc1nnc(SC(C)C(=O)Nc2ccc3ccccc3c2)n1C (configuration not stated),.,-7,.,16,.,i,.,.,.,.
OCC1(Cc2ccccc2)CCN(Cc2cnc(-c3ccc(Cl)cc3)nc2)CC1,-31,20,i,-20,-74,i,i,i,-1.1,-4
CC(C)OCCCNc1ncnc2c1[nH]c1ccccc12,-10,35,100*,17,-178,i,38%*,i,-1.1,-22
SMILES,KLF5 inh,Jurkat NFkB inh,ANO1 block,697 NFkB inh,aSyn UTR inh,TMEM16A act,TMEM16A reconf,TMEM16A Ca cntr,Parental YFP cnt,ClC-1 inh
CN(C)c1ccc2c(O)cc(=O)n(C)c2c1,-19,15,100*,-2,-31,i,i,i,-1.1,-6
Cc1[nH]n(-c2ccccc2)c(=O)c1N=Nc1c(O)cc(S(=O)(=O)N(C)C)c2ccccc12,.,-3,100*,-4,71*,i,48%*,i,-0.95,-3
Cc1cc(C(=O)COC(=O)/C=C/c2ccco2)c(C)n1C,.,-11,.,-14,.,i,.,.,.,.
O=C(Nc1ccc(S(=O)(=O)NCCc2ccccc2)cc1)c1ccncc1,-21,26,100*,-41,0,i,19%*,i,-0.86,-10
CCN(c1cccc(C(F)(F)F)c1)S(=O)(=O)c1ccc2c(c1)CCN2C(=O)C1CC1,-3,10,100*,-59,12,i,i,i,-1.2,-17
CCN(CC)c1c(-c2ccccc2)c2cc(C)ccc2[nH]c1=O,4,10,25*,-6,17,i,i,i,-1.1,-9
Cc1ccccc1NCC(=O)Nc1cc(S(=O)(=O)N2CCCCC2)ccc1C,.,0,.,-3,.,i,.,.,.,.
